NS1 function inh: inhibitors of influenza NS1 protein function | Potency, µM (series often up to 46.1 µM), for the others: at the top dose activity, positive = more growth | AID 2326 | hit rate 0.4% among 270,000; calls by dose curve; also: potency is read from the fitted curve at half-maximal effect; actives are rising curves; nearly all actives have a fitted effect of over 50% in size
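Read-out: OD600 growth recovery of NS1-expressing budding yeast. Cells grown overnight at 30C in -URA glucose medium, washed, resuspended and diluted 1:100 in 2% galactose assay medium, pH 6.0. Same strain lacking NS1 served as positive control.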
Shiga inhibitor: inhibitors of Shiga toxin in Vero cells. Vero cells, Shiga toxin protein synthesis inhibition reporter. AID 2315. inhibition, % at 38.7 µM. hit rate 9.2% among 290,000; in the data active = inhibition mostly above about 28%, no sharp cut-off; inactive = mostly below about 43%; also: 0% is about no effect
Pf growth 96h: inhibits malaria parasite growth, 96 h | P. falciparum luciferase reporter growth, 96 h | Potency, µM (highest dose often 28.7 µM), inactives show at the top dose activity change, negative = inhibition, most hits filed as inhibitors | hit rate 6.9% among 320,000; also: potency is read from the fitted curve at half-maximal effect; % is scaled to controls: 0 for no effect and ±100 for the full control effect
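Compounds incubated with erythrocytes infected by luciferase-expressing P. falciparum (2% hematocrit, 0.05% parasitemia final) for 96 hours, 37 C in 5% CO2. Growth inhibition scored as decreased luciferase luminescence.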
Pf growth 48h: inhibits P. falciparum growth in the first generation, 48 h | Potency, µM (series often up to 28.7 µM), inactives show top-dose activity change, negative = inhibition, actives largely listed as inhibitors | hit rate 5.9% among 310,000 | P. falciparum luciferase growth in erythrocytes, 48 h; also: potency is read from the fitted curve at half-maximal effect; % is scaled to controls: 0 for no effect and ±100 for the full control effect
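Parasite viability was followed by luminescence of a genomically integrated firefly luciferase. Cultures held 0.1% parasitemia at 2% hematocrit (final), incubated under 5% CO2 at 37 C.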
Cycloheximide cs: counter-screen for Shiga toxin inhibitors: cycloheximide protein synthesis inhibition | cell reporter, cycloheximide protein synthesis inhibition counterscreen | max response, % | hit rate 12% among 300,000; in the data active = max response mostly above about 13%, no sharp cut-off; inactive = mostly below about 14%; also: read at 38.3 µM for the half of the compounds with a filed dose; 0% is about no effect
Giardia FBPA inh: inhibitors of Giardia lamblia fructose-1,6-bisphosphate aldolase; A8B2U2; purified Giardia FBPA; Potency, µM (titrated, usually from 59.6 µM), for the others: top-dose activity, negative = inhibition, actives largely listed as inhibitors; hit rate 0.71% among 290,000; also: potency is read from the fitted curve at half-maximal effect; % is scaled to controls: 0 for no effect and ±100 for the full control effect; nearly all actives have a fitted effect of over 55% in size
Target sequence (A8B2U2 whole entry, looked up): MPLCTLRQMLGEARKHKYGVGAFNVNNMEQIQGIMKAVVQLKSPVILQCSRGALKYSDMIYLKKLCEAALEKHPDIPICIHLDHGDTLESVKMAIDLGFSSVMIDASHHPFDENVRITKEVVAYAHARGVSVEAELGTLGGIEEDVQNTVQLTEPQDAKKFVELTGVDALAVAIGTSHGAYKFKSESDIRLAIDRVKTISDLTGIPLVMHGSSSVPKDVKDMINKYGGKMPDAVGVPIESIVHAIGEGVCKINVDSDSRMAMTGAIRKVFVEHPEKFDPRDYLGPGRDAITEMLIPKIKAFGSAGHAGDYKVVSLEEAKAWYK
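40 nM FBPA preincubated 10 min at RT with compound (up to 57.5 uM final), then substrate plus GAPDH/TPI/NAD/arsenate coupling and diaphorase/resazurin added. Fluorescence read after 20 min at RT, 525/598 nm.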
* hit, by the source's call; ? = inconclusive; / = no result shown; [ ] = dose if it differs, or a comment. Compounds with a hit are over-represented: about 21% of the library has one in this group of screens. Unless noted, calls follow the shape of the dose curve; as a rule, active = well fitted curve in the direction sought with a large enough effect; inconclusive = small, poorly fitted or top-dose-only effect, or another doubt; inactive = no such curve, though single readings can be large; an effect the other way counts as inactive or inconclusive.

SMILES | NS1 function inh | Shiga inhibitor | Pf growth 96h | Pf growth 48h | Cycloheximide cs | Giardia FBPA inh
Cc1noc(C)c1COC(=O)c1cccc(S(=O)(=O)N2CCOCC2)c1 | / | / | 3% | ? | / | /
CC(C)(C)C(=O)N1CCN(c2nc3ccccc3s2)CC1 | -2% | 76* | 179% | 116% | 57* | 1%
CC(=O)c1sc(NC(=O)CN2C(=O)C3CC=CCC3C2=O)nc1-c1ccccc1 (centres undefined) | / | / | 30% | 23% | / | /
S=c1[nH]nc(-c2ccc(Cl)cc2Cl)n1Cc1ccccc1 | 11% | 21 | 0% | 43% | 4 | 21%
CSC[C@H](NC(=O)COc1cc2c(c3oc(=O)cc(C)c13)CCC(C)(C)O2)C(=O)O | 3% | -4 | -4% | 1% | 7 | -4%
Cc1ccc2nc(CCl)[n+]([O-])c(-c3ccccc3)c2c1 | 0% | -1 | ? | 14% | 2 | -16%
COCCNC(=O)c1ccc2c(c1)ncn2-c1cccc(C)c1 | 1% | 30 | ? | 34% | 15* | -12%
O=C(COc1ccc(Cl)cc1)N1CCN(C(=O)c2ccccc2F)CC1 | -1% | -4 | 37% | 13% | -7 | /
Cc1ccc2c(C)c(C(=O)Nc3ccc(S(=O)(=O)Nc4onc(C)c4C)cc3)oc2c1 | 7% | 89* | 9.3µM* | 12% | 55* | -6%
Cc1ccc(C)c(OCCCC(=O)N2CCOCC2)c1 | -1% | 44* | 28% | 46% | 27* | 2%
CN(C(=O)c1ccccc1-c1ncc[nH]1)C1CCCN(Cc2ccccc2F)C1 (centres undefined) | 2% | -6 | 7% | 2% | -2 | /
COc1cc(NC(=O)c2cc(-c3ccc4c(c3)OCO4)on2)cc(OC)c1OC | 5% | 26 | ? | 1% | -4 | 1%
O=C(c1cn(-c2ccccc2)nc1-c1cccs1)N1CCN(c2ccccn2)CC1 | -52% | 43* | / | -12% | 16* | -4%
CNC1(C)C2CCC(C2)C1(C)C (centres undefined) | 3% | / | 6µM* | -12% | / | -1%
O=C1/C(=C\Nc2ccc(OC(F)(F)F)cc2)CCN1c1ncccn1 | 8% | 19 | / | 65% | 18 | -10%
CCc1cc(=O)oc2cc(C)cc(OCC(=O)NCCc3c[nH]c4ccccc34)c12 | -19% | -5 | 2.6µM* | 1.9µM* | -4 | 9%
CC(/C=N/Nc1nnc2c(n1)[nH]c1ccccc12)=C\c1ccco1 | 11% | 65 | ? | / | 32* | -18%
Cc1ccc2oc(-c3ccc(C)c(NC(=S)NC(=O)c4cccs4)c3)nc2c1 | 10% | 10* | 323% | 255% | 45* | -13%
Cn1c(/C(C#N)=C/c2ccc(O)cc2)nc2ccccc21 | -8% | 47* | 2.3µM* | -4% | 50* | 8%
CCCCNC(=O)C(c1ccc(OCC(=O)OC)c(C(=O)OC)c1)N(CCC1=CCCCC1)C(=O)CCCCCN1C(=O)NC(c2ccc(-c3ccccc3)cc2)C(C(=O)OCc2ccccc2)=C1C (centres undefined) | / | / | / | / | / | 6%
O=C(CN1CCN(S(=O)(=O)c2cccc(Br)c2)CC1)N1CCCCC1 | / | / | 31% | -11% | / | /
NC(=O)NC(=O)Nc1ccccc1Cl | -5% | -4 | 10µM* | 30% | 3 | 2%
COc1ccccc1-c1cc(C(=O)N2CCCC2)no1 | -27% | 84* | ? | 132% | 34* | 4%
C=CCOC(=O)C(C(C)=O)C(NC(=O)OC)c1ccc(Cl)cc1 (centres undefined) | / | / | / | / | / | 0%[12.9 µM]
COc1ccc(CCNC(=O)COc2ccc3c(C)cc(=O)oc3c2)cc1OC | 8% | -3 | 2.9µM* | 12% | -4 | 9%
SMILES | NS1 function inh | Shiga inhibitor | Pf growth 96h | Pf growth 48h | Cycloheximide cs | Giardia FBPA inh
Cc1c(C(=O)NCc2n[nH]c(=S)n2-c2ccc(F)cc2)cccc1[N+](=O)[O-] | / | -17 | 15% | 6% | -11 | -9%
COc1ccc(CNC(=O)c2ccc(N(C)S(=O)(=O)c3ccc(C)cc3)cc2)cc1 | -26% | -8 | 0% | ? | -2 | /
Cc1cc(OCC(O)CNC(C)(C)C)ccc1Cl (centres undefined) | / | 2 | ? | ? | 0 | -14%
Cc1nnc(SCC(=O)Nc2ccccc2)c2ccccc12 | ? | 46* | 16% | ? | 48* | -6%
CCCn1c(-c2ccc(OC)cc2)nc2ccccc21 | -125% | 10 | ? | ? | 13* | -1%
CN(c1ccccc1)c1nc(N)c([N+](=O)[O-])c(Nc2ccccc2F)n1 | 7% | 11 | ? | -17% | 19* | -9%
c1ccc(Nc2nc(Nc3ccccc3)nc(N3CCNCC3)n2)cc1 | 17% | -8 | 9.3µM* | ? | -1 | 0%
